High-throughput results from PubChem.
KB-3-1 tox – qHTS assay for MDR1-selective chemotherapeutics: Primary screen using the parental adenocarcinoma cell KB-3-1. KB-3-1 viability, CellTiter-Glo ATP luminescence, 72 h. Potency, µM (titrated, usually from 46.1 µM), hits mostly cytotoxic. hit rate 1.4% among 400,000; note: % is set by controls: 0 for no effect and ±100 for the full control effect; nearly all actives have a fitted effect of over 60% in size
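Screening of KB-3-1 cells (DMEM, 10% FBS, phenol-red free) ran from lowest to highest compound concentration; after 72 h at 37 °C viability was read luminescently and curves fitted.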
HT1080NT lethal – qHTS for induction of synthetic lethality in tumor cells producing 2HG: qHTS for the HT-1080-NT fibrosarcoma cell line | HT-1080-NT fibrosarcoma viability, CellTiter-Glo ATP luminescence, 48 h | AID 686970, 2013 | hit rate 1.6% among 360,000 | Potency, µM (titrated, usually from 46.1 µM), for inactives: at the highest dose activity, negative = less viability, hits mostly cytotoxic;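 note: NT is the 2HG producing partner of a matched IDH1 knockdown line; 0% = DMSO-treated cells and -100% = media-only wells without cells; nearly all actives have a fitted effect of over 55% in size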
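Viability by CellTiter-Glo luminescence after 48 h compound exposure at 37C of HT-1080-NT cells (750/well, RPMI, 5% FBS). % activity scaled between DMSO wells and medium-only wells, then curve-fitted and categorized by curve class.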
HT1080 IDH1KD tx – qHTS for induction of synthetic lethality in tumor cells producing 2HG: qHTS for the HT-1080-IDH1KD cell line; hit rate 2% among 360,000; AID 686971, 2013; Potency, µM (series often up to 46.1 µM), without a hit: at the top dose activity, negative = toxicity, usual class: cytotoxic; HT-1080 IDH1 knockdown viability, ATP luminescence, 48 h;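 note: 0% = DMSO wells and -100% = cell-free medium wells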
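HT-1080-IDH1KD cells (IDH1 knocked down), 750/well in RPMI with 5% FBS, treated with compound 48 h at 37 degrees C. Viability by CellTiter-Glo luminescence, normalised to DMSO and no-cell wells; concentration-response curves classed.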
KB-V1 cytotox – qHTS assay for MDR1-selective chemotherapeutics: Primary screen using the drug-selected MDR subline cells KB-V1 | KB-V1 MDR cells viability, CellTiter-Glo, 72 h | Potency, µM (top dose mostly 46.1 µM), hits mostly cytotoxic | hit rate 3.4% among 400,000 | AID 1347076, 2019; note: % is set by controls: 0 for no effect and ±100 for the full control effect; nearly all actives have a fitted effect of over 60% in size
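Cells of the MDR subline KB-V1 are plated, dosed with compound at multiple concentrations, and incubated 72 h at 37 degrees C; CellTiter-Glo is then added and luminescence read after 10 min.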
S2 tox – Viability Counterscreen for Primary qHTS for Inhibitors of ATXN expression; hit rate 0.49% among 400,000; S2 cells (HEK-293 line with an ATXN2-luciferase reporter) viability, CellTiter-Fluor protease fluorescence, 24 h; Potency, µM (titrated, usually from 56.7 µM), most hits filed as cytotoxic; note: nearly all actives have a fitted effect of over 40% in size
ATXN2 expr inh – Primary qHTS for Inhibitors of ATXN expression. HEK-293 ATXN2-luciferase reporter, luminescence, 24 h. Potency, µM (highest dose often 57 µM), inactives show at the top dose activity change, negative = inhibition, hits mostly inhibitors. hit rate 0.72% among 360,000. AID 1745845, 2022; note: % is set by controls: 0 for no effect and ±100 for the full control effect; nearly all actives have a fitted effect of over 55% in size
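qHTS (up to 57 uM final) was run with 24 h compound exposure of reporter cells at 37 °C. Each well was multiplexed: SteadyGlo luminescence measured ATXN2-luciferase expression after a fluorogenic Gly-Phe-AFC viability readout (25 uM final).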
Numbers without * were called inactive; i = inactive; ? = inconclusive; nt = no result given; [ ] = dose if it differs, or a comment. A selection: hits, their analogues and other compounds. The true share with any hit is near 6.2%. Calls come from the whole dose curve; as a rule, active = well fitted curve in the direction sought with a large enough effect; inconclusive = small, poorly fitted or top-dose-only effect, or another doubt; inactive = no such curve, though single readings can be large; an effect the other way counts as inactive or inconclusive. Potency is the fitted concentration of half-maximal effect.

SMILES | KB-3-1 tox | HT1080NT lethal | HT1080 IDH1KD tx | KB-V1 cytotox | S2 tox | ATXN2 expr inh
CCOc1ccccc1NC(=O)C1CCCN(C(=O)NCc2ccccc2)C1 (centres undefined) | i | 1% | 5% | 8.2µM* | i | -4%
CCN1C(=O)/C(=C2\C=Cc3ccccc3N2CC)SC1=S | i | 5% | 4% | i | ? | 5%
Cc1ccc(CCNC(=O)c2nnc(CS(=O)(=O)c3ccccc3)o2)cc1 | i | -1% | 4% | i | i | 7%
O=C(N1CCN(c2ccccn2)CC1)N1c2ccccc2Sc2ccccc21 | 0.58µM* | 0.89µM* | 0.89µM* | 1.8µM* | i | 38%
COc1cc(/C=N/NC(=O)c2ccc(NC(=O)C3CCCCC3)cc2)ccc1O | i | ? | 12µM* | i | i | ?
CCCN(CCC)CCNC(=O)c1cc2c(-c3ccc(Cl)cc3)nn(C)c2s1 | 16µM* | -18% | -14% | i | ? | ?
Fc1ccc(COc2cccc(CNCc3ccncc3)c2)cc1 | ? | 0% | -16% | ? | i | ?
Cc1ccc(Cl)cc1N1CCN(C(=O)c2cnn(-c3ccc(Cl)cc3)c2C2CCNCC2)CC1 | i | nt | nt | i | nt | 32µM*
Cc1ccc(C(=O)COC(=O)C2C3C=CC(C3)C2C(=O)OCC(=O)c2ccc(C)c(C)c2)cc1C (centres undefined) | ? | 3% | -1% | 16µM* | i | 5%
CN(C)CC=CC(=O)Nc1cc2c(Nc3ccc(F)c(Cl)c3)ncnc2cc1O[C@H]1CCOC1 | nt | nt | nt | nt | nt | 27µM*
CCc1cccc(NC(=O)CCS(=O)(=O)c2cc(Br)cc3c2N(C(C)=O)CC3)c1 | i | nt | nt | i | i | -3%
Cc1cc(C)c(-c2csc(-c3cc4ccccc4oc3=O)n2)cc1C | i | nt | nt | i | i | 9%
COc1ccc(CNC(=O)c2cc3c(C)nc4ccccc4c3o2)c(OC)c1 | ? | -6% | ? | 12µM* | ? | -31%
CCC(=O)Nc1cccc(C2=NN(c3ccccc3)C(c3ccc(OC)cc3)C2)c1 (centres undefined) | i | -20% | -6% | i | nt | nt
CC(C)Oc1ccc(C(CCN)C2CCCCC2)cc1 (centres undefined) | ? | 15µM* | 15µM* | 16µM* | nt | ?
COc1cc2ncnc(NCc3ccco3)c2cc1OC | i | 4% | 0% | i | i | -20%
CN(Cc1cnc2ccccn12)C(=O)c1cc(NC(=O)c2ccccc2)cc2ncn(C3CCCC3)c12 | nt | nt | nt | nt | i | nt
COc1ccc(-c2c[n+]3c(n2-c2ccccc2)CCCCC3)cc1 | 9.2µM* | ? | ? | i | i | -33%
CCOC(=O)C(C)Oc1cccc2c(=O)n(CC(=O)NCc3ccc4c(c3)OCO4)ccc12 (centres undefined) | 6.5µM* | ? | ? | 7.3µM* | i | -16%
CCCCn1c(N)c(N(CCOC)C(=O)c2ccc(S(=O)(=O)N(CC)c3ccccc3)cc2)c(=O)[nH]c1=O | i | -2% | 0% | i | i | 8%
Nc1cc(=O)nc(SCC(=O)Nc2ccc(F)cc2)n1-c1cccc(Cl)c1 | i | nt | nt | i | i | -12%
COc1cccc(/C=N/Nc2ncnc3c2ncn3Cc2ccccc2)c1O | ? | -14% | ? | 0.52µM* | i | ?
CC1=C(C(=O)N(C(C)C)C(C)C)CC(CC(=O)NCCc2ccccn2)C(=O)N1Cc1ccc(C(C)(C)C)cc1 (centres undefined) | i | -15% | -4% | i | ? | -20%
CCc1ccc(NC(=O)c2ccc(OC)c([N+](=O)[O-])c2)cc1 | i | 21% | 10% | 15µM* | ? | 1%
Cc1ccc(-c2c[n+]3c(n2-c2ccccc2)SCC3)cc1 | 3.3µM* | -28% | ? | i | ? | ?
SMILES | KB-3-1 tox | HT1080NT lethal | HT1080 IDH1KD tx | KB-V1 cytotox | S2 tox | ATXN2 expr inh
COC(=O)[C@]12CCCCC=C1N(Cc1cccc3ccccc13)C(=O)[C@H](CC(=O)N1CCN(C(=O)c3ccco3)CC1)C2 | i | ? | ? | i | nt | ?
COc1ccc(NC(=O)CSc2n[nH]c(-c3ccccn3)n2)cc1 | ? | -15% | ? | i | i | ?
COc1cc(-c2noc(CCCC(=O)NCc3ccccc3)n2)cc(OC)c1OC | i | -20% | ? | 6.5µM* | i | -8%
CCC(=O)N1CCc2cc(Br)cc(S(=O)(=O)CCC(=O)NCc3cccc(OC)c3)c21 | i | nt | nt | i | i | -1%
CCCCNC(=O)c1cc(-c2ccc(OC)cc2)on1 | i | -21% | 0% | i | i | 15%
CCc1ccccc1Nc1nc2ccccc2c2nncn12 | i | nt | nt | i | i | 1%
O=C(OCCC12CC3CC(CC(C3)C1)C2)c1ccc(NCc2cc(O)ccc2O)cc1 | 15µM* | 6.5µM* | 7.3µM* | ? | nt | ?
Cc1n[nH]c(C)c1S(=O)(=O)N1CCN(S(=O)(=O)c2cccc(F)c2)CC1 | i | 4% | 5% | i | i | 15%
CC(=O)N1CCN(Cc2nc3cc(NC(=O)Cn4nc(C)c5ccccc5c4=O)ccc3n2C)CC1 | i | -5% | 1% | i | i | 0%
CCOC(=O)c1ccccc1NC(=O)C1CCCO1 (centres undefined) | i | -3% | -4% | i | i | -6%
CC(C)=CCn1c2ccc(NC(=O)NCc3ccc(F)cc3)cc2c(=O)n1C | 4.6µM* | ? | 2.3µM* | i | ? | -6%
Oc1ccc(Br)cc1-c1nc2cnccn2c1NC1CCCC1 | ? | -13% | -13% | 23µM* | i | -16%
Cc1cc(NC(=O)C2CCCN(S(=O)(=O)c3cccc4nsnc34)C2)ccc1Br (centres undefined) | i | nt | nt | i | i | -1%
O=C(NCc1ccc2c(c1)OCO2)OCc1ccccc1 | i | -2% | 4% | i | nt | nt
CCOC(=O)N1CCN(C(=O)c2ccc(N(Cc3ccc(Cl)cc3)S(C)(=O)=O)cc2)CC1 | i | 4% | -5% | i | ? | ?
Cn1cc(C(=O)NCc2cccs2)c(=O)c2cc(S(=O)(=O)N3CCCC3)ccc21 | i | -8% | -8% | 21µM* | ? | ?
